HT1080 IDH1KD tx – HT-1080 IDH1 knockdown cell toxicity (counter line); Potency, µM (highest dose often 46.1 µM), for inactives: top-dose activity, negative = toxicity, hits mostly cytotoxic; AID 686971; HT-1080 IDH1 knockdown viability, ATP luminescence, 48 h; actives 2% (n = 360,000);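 note: 0% = DMSO wells and -100% = cell-free medium wells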
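In this qHTS, HT-1080 cells depleted of IDH1 are exposed for 48 h at 37 °C to compound titrations. Toxicity is scored from CellTiter-Glo luminescence, with DMSO as full viability and medium alone as none.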
HepG2 viability – HepG2 cytotoxicity, counter-screen for TGF-b inhibitors; HepG2 CAGA-GFP viability, ATP luminescence, 18 h; Potency, µM (series often up to 46.1 µM), for inactives: at the highest dose activity change, negative = cytotoxicity, usual class: cytotoxic; actives 0.76% (n = 410,000)
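CellTiter-Glo luminescence gave cytotoxicity after 18 hours at 37 degrees C. The cells were HepG2 CAGA-GFP in 1% FBS DMEM, stimulated with 500 pg/mL TGF-beta after compound addition. %Activity was normalised to no-cell wells (complete cell-killing) and DMSO (no toxicity), and curves were fitted and classified.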
ATXN2 expr inh – reduces ATXN2 reporter expression in HEK-293 cells. AID 1745845. HEK-293 ATXN2-luciferase reporter, luminescence, 24 h. actives 0.72% (n = 360,000). Potency, µM (highest dose often 57 µM), inactives show at the top dose activity change, negative = inhibition, usual class: inhibitors; note: % is set by controls: 0 for no effect and ±100 for the full control effect; nearly all actives have a fitted effect of over 55% in size
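ATXN2-luciferase reporter cells (luciferase flanked by upstream and downstream ATXN2 gene portions) were treated 24 h at 37 °C with compounds at up to 57 uM. SteadyGlo luminescence gave expression; GF-AFC fluorescence gave viability.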
TGFb SMAD3 inh – inhibitors of TGF-b signaling | AID 588855 | actives 1.2% (n = 410,000) | HepG2 CAGA-GFP TGF-b/SMAD3 reporter, GFP fluorescence, 18 h; TGF-beta stimulated, 500 pg/mL final | Potency, µM (highest dose often 46.1 µM), inactives show at the highest dose activity, negative = inhibition, usual class: inhibitors; note: % is set by controls: 0 for no effect and ±100 for the full control effect; nearly all actives have a fitted effect of over 65% in size
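HEPG2 CAGA-GFP cells (1000/well, DMEM with 1% FBS) were pre-incubated 2 h at 37 degrees C, given compound by pin tool, then stimulated with TGF-beta at 500 pg/mL final for 18 h before per-cell GFP fluorescence imaging.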
HT1080NT lethal – kills 2HG-producing HT-1080-NT fibrosarcoma cells; HT-1080-NT fibrosarcoma viability, CellTiter-Glo ATP luminescence, 48 h; Potency, µM (highest dose often 46.1 µM), inactives show at the highest dose activity, negative = less viability, most hits filed as cytotoxic; actives 1.6% (n = 360,000); AID 686970;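 note: NT is the 2HG producing partner of a matched IDH1 knockdown line; 0% = DMSO-treated cells and -100% = media-only wells without cells; nearly all actives have a fitted effect of over 55% in size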
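A 48-hour cytotoxicity screen used HT-1080-NT cells plated 2 hours before compound delivery. ATP-based CellTiter-Glo luminescence measured viability, normalized to DMSO and no-cell controls.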
S2 tox – viability counter-screen for ATXN expression inhibitors. S2 cells (HEK-293 line with an ATXN2-luciferase reporter) viability, CellTiter-Fluor protease fluorescence, 24 h. Potency, µM (series often up to 56.7 µM), hits mostly cytotoxic. actives 0.49% (n = 400,000). AID 651635; note: nearly all actives have a fitted effect of over 40% in size
* marks the source's active call; other numbers are inactive results; i = inactive; ? = inconclusive; . = no result given; ! = a repeat was not active. Hits are enriched below; roughly 3.8% of the tested compounds scored in any of these assays. Calls come from the whole dose curve; as a rule, active = well fitted curve in the direction sought with a large enough effect; inconclusive = small, poorly fitted or top-dose-only effect, or another doubt; inactive = no such curve, though single readings can be large; an effect the other way counts as inactive or inconclusive. Potency is the fitted concentration of half-maximal effect.

SMILES	HT1080 IDH1KD tx	HepG2 viability	ATXN2 expr inh	TGFb SMAD3 inh	HT1080NT lethal	S2 tox
O=C(CNC(=O)c1ccc2c(c1)OCO2)N/N=C(Br)/C=C/c1ccccc1	15µM*	17%	?	-12%	?	?
Cc1cc([N+](=O)[O-])nn1Cc1ccc(C(=O)N/N=C/c2ccc(F)cc2)cc1	-7%	-23%	-16%	0%	-4%	i
O=CNc1ccc(/C=C/c2ccnc3ccccc23)cc1	.	-50%	.	-16%	.	.
Cc1ccccc1NC1=C/C(=N\S(=O)(=O)c2cccs2)c2ccccc2C1=O	7.3µM*	3.2µM*	7.9µM*	?	5.8µM*	6.3µM*
CCN(c1ccccc1)S(=O)(=O)c1cc(-c2onc(C)c2C)ccc1OC	.	-27%	.	-8%	.	.
Oc1c(C(Nc2nccs2)c2ccc(C(F)(F)F)cc2)ccc2cccnc12 (stereo unspecified)	?	-30%	13µM*	22µM*	?	i
COc1cc2c(cc1-c1c(C)noc1C)ncc1[nH]c(=O)n([C@H](C)c3ccccn3)c12	.	.	194%	.	.	.
Cc1cccc(CNC(=O)c2cnn(-c3nccc(-c4ccccc4F)n3)c2C)n1	.	.	.	.	.	i
COc1cc(-c2nc3cnccn3c2Nc2ccc(C(C)C)cc2)ccc1O	?	11µM*!	?	11µM*	?	?
O=C1c2[nH]nc(-c3ccc(Br)cc3)c2C(c2cccc(O)c2)N1c1ccc(Cl)cc1 (stereo unspecified)	.	14µM*	?	7.1µM*	.	.
Cc1ccn(CCC(=O)N2CCOc3ccc(C(O)C4CCCCC4)cc3C2)n1 (stereo unspecified)	.	.	.	.	.	i
C=CCn1c(COc2ccccc2)nnc1SC(C)C(=O)N/N=C/c1cc(Cl)ccc1O (stereo unspecified)	?	-14%	14µM*	-1%	?	i
CNc1ccc(/C=C2\C=Cc3ccccc32)cc1Br	.	-26%	.	?	.	.
O=[N+]([O-])c1cccc(CN2C(COCc3ccccc3)CCC=CS2(=O)=O)c1 (stereo unspecified)	.	-25%	.	-19%	.	.
C#CCOCCOCCOCCNc1nc(N2CCN(C(=O)CCCCCCCCCCNC(=O)[C@@H]([C@H](C)O)n3cc(C)nn3)CC2)nc(N2CCN(C(=O)CCCCCCCCCCNC(=O)[C@@H]([C@H](C)O)n3cc(C)nn3)CC2)n1	21µM*	-3%	-14%	-9%	-27%	i
CC(C)c1c(C(=O)NCc2ccncc2)cnn1-c1nccc(-c2cccs2)n1	.	.	.	.	.	i
COC(=O)[C@H](CCCN=C(N)N)NS(=O)(=O)c1ccc(C)cc1	.	.	1%	.	.	.
Cc1onc(-c2ccccc2Cl)c1C(=O)Oc1ccc(Br)cc1	.	-42%	0%	?	.	i
CCc1ccc(Nc2n[n+](-c3ccccc3)c(-c3ccc(N(CC)CC)cc3)s2)cc1	?	-62%	?	?	?	?
O=C1COc2ccc(-c3cc(-c4ccc(F)cc4)c4c(n3)-c3cc(Cl)ccc3OC4)cc2N1	.	1%	-1%	3%	.	i
CC1(Cc2cc(Cl)ccc2C(F)(F)F)C(=O)Nc2cc(F)ccc21 (stereo unspecified)	?	-85%	?	?	?	?
Cc1ccc(C2=NN(C(=O)CSc3nccn3C)C(c3ccco3)C2)cc1 (stereo unspecified)	15µM*	-1%	-10%	-11%	18µM*	i
CC(=O)Nc1ccccc1N(CC(O)Cn1c2ccccc2c2ccccc21)S(=O)(=O)c1ccc(C)cc1 (stereo unspecified)	15µM*	-20%	?	?	?	i
CN(C)CCCN1C(=O)c2cccc3c([N+](=O)[O-])ccc(c23)C1=O	5.8µM*	-94%	?	?	?	.
COc1ccc(/C=C\c2onc(C)c2S(=O)(=O)N2CCC(C(=O)Nc3ccc(C)c(F)c3)CC2)cc1	.	-15%	.	11µM*	.	.
CSc1ccc(CN2CCC(CO)(Cc3ccc(Cl)cc3)CC2)cc1	-23%	-156%	?	22µM*	?	?
O=C(Nc1ccc(N2CCN(Cc3ccccc3F)CC2)cc1)c1ccc([N+](=O)[O-])o1	-6%	-47%	-4%	?	15µM*	i
COc1ccc(S(=O)(=O)Nc2cccc(-c3ccc(N4CCCCCC4)nn3)c2)cc1F	.	-22%	12%	-26%	.	?

Assay outcomes as filed in PubChem.
